# Reference: PubChem BioAssay (EPA / NIEHS)
# Inconclusive results are not listed. Calls of active or inactive are those of the source. Rule for the calls: active = hit-call score of the fitted dose curve at least 0.9, where 1 is the maximum; inconclusive = response in the unintended direction; inactive = score below 0.9.
# Experiments:
# [1] = TOX21_p53_BLA_p5_viability: Viability Assessment in the Tox21 HCT-116 p53 Agonism Beta-lactamase Assay, Phase 5 (AID 2283600)
# Summary of the method: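 ATP luminescence (CellTiter-Glo, 30 min, RT) served as the viability read-out, with loss of signal indicating cytotoxicity. Compounds in DMSO were pinned at a 217-fold dilution onto 4000 cells/well and incubated 16 h, 37C.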
# [2] = biological target: Cellular tumor antigen p53 (Homo sapiens) (UniProt P04637); assay: TOX21_p53_BLA_p4_ratio: Tox21 HCT-116 p53 Agonism Beta-lactamase Assay, Ratio, Phase 4 (AID 2283601)
# Summary of the method: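 HCT-116 p53 beta-lactamase reporter cells (4000/well) preincubated 5 h, then compound (217-fold dilution of DMSO stock) for 16 h at 37C. CCF4-AM substrate added 2 h at room temperature; 460/530 nm emission ratio fitted upward versus DMSO.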
# [3] = Tanguay_ZF_120hpf_MORT_legacy: (Legacy) Oregon State University Tanguay Lab 120 Hour Post-fertilization zebrafish Assay for Mortality (AID 2283633)
# Summary of the method: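 Brightfield scoring of embryo death (binary) at 24 and 120 hpf; static exposure 6–120 hpf, 28C, sealed and foil-covered. Pronase-dechorionated 5D wild-type larvae, single embryo per well. DMSO 0.64% v/v; trimethyltin chloride 5uM positive control.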
# [4] = Tanguay_ZF_120hpf_YSE_legacy: (Legacy) Oregon State University Tanguay Lab 120 Hour Post-fertilization zebrafish Assay for Yolk Sac Edema (AID 2283634);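 for AC50: actives raise the incidence of yolk sac edema above the DMSO baseline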
# Summary of the method: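 Binary brightfield scoring of yolk sac edema at 120 hpf; DMSO baseline, gain-of-signal fitting. Dechorionated 5D larvae, one per well, static exposure 6–120 hpf, 28C, 0.64% DMSO. Dead embryos not scored.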
# [5] = Tanguay_ZF_120hpf_EYE_legacy: (Legacy) Oregon State University Tanguay Lab 120 Hour Post-fertilization zebrafish Assay for Eye Malformation (AID 2283636);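 note: binary presence or absence of eye malformation scored by brightfield in 120 hpf larvae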
# Summary of the method: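 5D wild-type embryos, pronase-dechorionated at 4 hpf; static exposure 6–120 hpf, 28C, dark; DMSO 0.64% final; 5uM trimethyltin chloride positive control. Binary eye-defect scoring at 120 hpf; dead embryos not scored.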
# [6] = Tanguay_ZF_120hpf_SNOU_legacy: (Legacy) Oregon State University Tanguay Lab 120 Hour Post-fertilization zebrafish Assay for Snout Malformation (AID 2283637)
# Summary of the method: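 Binary brightfield scoring of snout malformation at 120 hpf. Dechorionated 5D wild-type embryos, one per well, static exposure from 6 hpf at 28C, sealed and dark; final DMSO 0.64% (vol/vol), DMSO as baseline; 5uM trimethyltin chloride positive control.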
# [7] = Tanguay_ZF_120hpf_OTIC_legacy: (Legacy) Oregon State University Tanguay Lab 120 Hour Post-fertilization zebrafish Assay for Otic Vesicle Malformation (AID 2283639)
# Summary of the method: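 Binary scoring of otic vesicle defects at 120 hpf in zebrafish (Tropical 5D) held under static exposure at 28C, sealed and shaded, with final DMSO 0.64%. Embryos dying by 24 or 120 hpf excluded; fitted positively against DMSO.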
# [8] = Tanguay_ZF_120hpf_PE_legacy: (Legacy) Oregon State University Tanguay Lab 120 Hour Post-fertilization zebrafish Assay for Pericardial Edema (AID 2283640);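 for AC50: potency for increased incidence of pericardial edema versus DMSO baseline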
# Summary of the method: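 Static waterborne exposure, 5D wild-type embryos, 28C, to 120 hpf; final DMSO 0.64% (vol/vol). Binary PE call at 120 hpf by brightfield; fitted upward vs DMSO baseline. 5uM trimethyltin chloride as positive control.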
# [9] = Tanguay_ZF_120hpf_BRAI_legacy: (Legacy) Oregon State University Tanguay Lab 120 Hour Post-fertilization zebrafish Assay for Brain Malformation (AID 2283641)
# Summary of the method: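 Read-out: binary brain morphology call at 120 hpf (brightfield), fitted in gain-of-signal direction vs DMSO. Wild-type Tropical 5D embryos, static exposure, 28C, 0.64% DMSO final; 5uM trimethyltin chloride as positive control.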
# [10] = Tanguay_ZF_120hpf_SOMI_legacy: (Legacy) Oregon State University Tanguay Lab 120 Hour Post-fertilization zebrafish Assay for Somite Malformation (AID 2283647)
# Summary of the method: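 Binary brightfield scoring of somite defects at 120 hpf in 5D wild-type larvae; one dechorionated embryo per well, static exposure from 6 hpf, 28C, sealed and dark. Final DMSO 0.64%; trimethyltin chloride 5uM positive control.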
# [11] = Tanguay_ZF_120hpf_PFIN_legacy: (Legacy) Oregon State University Tanguay Lab 120 Hour Post-fertilization zebrafish Assay for Pectoral Fin Malformation (AID 2283648);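 note: each larva judged yes or no for fin defect by brightfield with dead larvae skipped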
# Summary of the method: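 Binary pectoral fin malformation call at 120 hpf by brightfield microscopy; 5D wild-type zebrafish, chorion removed at 4 hpf, one embryo per well from 6 hpf, static exposure at 28C; DMSO (0.64% final) as baseline.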
# [12] = Tanguay_ZF_120hpf_CFIN_legacy: (Legacy) Oregon State University Tanguay Lab 120 Hour Post-fertilization zebrafish Assay for Caudal Fin Malformation (AID 2283649)
# Summary of the method: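 Dechorionated 5D wild-type zebrafish, static exposure 6–120 hpf, 28C, sealed and dark, 0.64% v/v DMSO final. Binary fin-malformation call at 120 hpf, brightfield; gain of signal vs DMSO baseline.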
# [13] = Tanguay_ZF_120hpf_SWIM_legacy: (Legacy) Oregon State University Tanguay Lab 120 Hour Post-fertilization zebrafish Assay for Swim Bladder Malformation (AID 2283654);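 note: swim bladder malformation in each larva scored yes or no under brightfield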
# Summary of the method: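 Tropical 5D embryos dechorionated at 4 hpf; 1 embryo/well from 6 hpf; static, sealed, dark exposure at 28C until 120 hpf; final DMSO 0.64%; 5uM trimethyltin chloride positive control; swim bladder defect recorded yes/no; dead embryos not scored.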
# [14] = Tanguay_ZF_120hpf_PIG_legacy: (Legacy) Oregon State University Tanguay Lab 120 Hour Post-fertilization zebrafish Assay for Pigmentation Malformation (AID 2283650);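 note: dechorionated Tropical 5D zebrafish embryos exposed singly from 6 to 120 hpf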
# Summary of the method: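 Brightfield scoring of pigmentation malformation at 120 hpf, recorded as binary present/absent per larva. Exposure: dechorionated 5D wild-type embryos, one per well, static from 6 hpf at 28C, final DMSO 0.64% (vol/vol). Dead embryos not scored.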
# [15] = biological target: Cellular tumor antigen p53 (Homo sapiens) (UniProt P04637); assay: TOX21_p53_BLA_p5_ratio: Tox21 HCT-116 p53 Agonism Beta-lactamase Assay, Ratio, Phase 5 (AID 2283599)
# Summary of the method: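 HCT-116 p53-bla cells (4000/well) plated 5 h, dosed with compound (217-fold DMSO dilution) for 16 h at 37 C; CCF4-AM substrate 2 h at room temperature. Activity is the 460/530 nm emission ratio (405 nm excitation), fitted in gain-of-signal direction versus DMSO.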
# [16] = Tanguay_ZF_120hpf_JAW_legacy: (Legacy) Oregon State University Tanguay Lab 120 Hour Post-fertilization zebrafish Assay for Jaw Malformation (AID 2283638)
# Summary of the method: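 Binary jaw-malformation calls at 120 hpf by brightfield imaging; DMSO (0.64% v/v) = baseline. Embryos: 5D wild-type, pronase-dechorionated, one per well from 6 hpf, static exposure, 28C, sealed, dark.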
# [17] = Tanguay_ZF_120hpf_AXIS_legacy: (Legacy) Oregon State University Tanguay Lab 120 Hour Post-fertilization zebrafish Assay for Body Axis Malformation (AID 2283635)
# Summary of the method: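 Embryos: 5D wild-type, pronase-dechorionated 4 hpf; static exposure 6–120 hpf, 28C, sealed, dark, 1 embryo/well, 0.64% DMSO. 120 hpf axis malformation scored present/absent; dead embryos excluded. Analysed as gain of signal vs DMSO.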
# Sequence of Cellular tumor antigen p53 (Homo sapiens) (P04637 whole entry, looked up): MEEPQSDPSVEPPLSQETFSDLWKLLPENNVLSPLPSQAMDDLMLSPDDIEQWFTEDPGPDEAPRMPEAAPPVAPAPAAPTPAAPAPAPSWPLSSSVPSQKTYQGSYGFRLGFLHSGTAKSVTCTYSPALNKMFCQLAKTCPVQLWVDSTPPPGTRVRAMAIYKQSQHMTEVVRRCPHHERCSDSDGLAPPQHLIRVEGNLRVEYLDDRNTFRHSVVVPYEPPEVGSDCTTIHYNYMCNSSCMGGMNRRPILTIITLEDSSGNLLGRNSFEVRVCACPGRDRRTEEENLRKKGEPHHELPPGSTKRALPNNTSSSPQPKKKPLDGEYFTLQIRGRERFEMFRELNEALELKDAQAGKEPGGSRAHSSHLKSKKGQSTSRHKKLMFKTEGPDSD
compound,measurement,setting,value
CCCCC(CC)COC(=O)CCCCC(=O)OCc1ccccc1 (stereo not drawn),outcome,[1],inactive
same,outcome,[2],inactive
same,outcome,[3],inactive
same,outcome,[4],inactive
same,outcome,[5],inactive
same,outcome,[6],inactive
same,outcome,[7],inactive
same,outcome,[8],inactive
same,outcome,[9],inactive
same,outcome,[10],inactive
same,outcome,[11],inactive
same,outcome,[12],inactive
same,outcome,[13],inactive
c1ccc2c(c1)ccc1ccccc12,outcome,[2],inactive
same,outcome,[3],inactive
same,outcome,[4],inactive
same,outcome,[5],inactive
same,outcome,[6],inactive
same,outcome,[8],inactive
same,outcome,[9],inactive
same,outcome,[11],inactive
same,outcome,[12],inactive
same,outcome,[14],inactive
same,outcome,[13],inactive
CC[C@H](C)[C@@H](C(=O)O)n1sc2ccccc2c1=O,outcome,[15],inactive
same,outcome,[3],inactive
same,outcome,[4],inactive
same,outcome,[5],inactive
same,outcome,[6],inactive
same,outcome,[16],inactive
same,outcome,[7],inactive
same,outcome,[8],inactive
same,outcome,[9],inactive
same,outcome,[10],inactive
same,outcome,[11],inactive
same,outcome,[12],inactive
same,outcome,[14],inactive
CCC(=C(c1ccc(O)cc1)c1ccc(OCCN(C)C)cc1)c1ccccc1,outcome,[3],inactive
same,outcome,[4],inactive
same,outcome,[17],inactive
same,outcome,[5],inactive
same,outcome,[6],inactive
same,outcome,[7],inactive
same,outcome,[10],inactive
same,outcome,[11],inactive
same,outcome,[13],inactive
O=C(O)c1ccccc1C(c1ccc(O)cc1)c1ccc(O)cc1,outcome,[3],inactive
same,outcome,[4],inactive
same,outcome,[17],inactive
same,outcome,[5],inactive
same,outcome,[6],inactive
same,outcome,[7],inactive
same,outcome,[8],inactive
same,outcome,[10],inactive
same,outcome,[11],inactive
same,outcome,[12],inactive
same,outcome,[14],inactive
same,outcome,[13],inactive
Cc1cc(C)c(O)c(C)c1,outcome,[15],inactive
same,outcome,[1],inactive
same,outcome,[2],inactive
same,outcome,[3],inactive
same,outcome,[6],inactive
same,outcome,[7],inactive
same,outcome,[8],inactive
same,outcome,[10],inactive
same,outcome,[11],inactive
same,outcome,[12],inactive
same,outcome,[14],inactive
same,outcome,[13],inactive
CCCOc1sc(C(=O)N2CCC(c3cc(CN)ccc3F)CC2)c(C)c1Br,AC50,[15],80700 nM (active)
same,AC50,[1],80100 nM (active)
same,AC50,[2],72200 nM (active)
same,outcome,[3],inactive
same,outcome,[4],inactive
same,outcome,[5],inactive
same,outcome,[7],inactive
same,outcome,[8],inactive
same,outcome,[9],inactive
same,outcome,[10],inactive
same,outcome,[11],inactive
same,outcome,[13],inactive
CCc1nn(C2CCCCC2)c2cc(C3(C#N)CCC(C(=O)O)CC3)ccc12 (stereo not drawn),outcome,[15],inactive
same,outcome,[1],inactive
same,AC50,[2],75200 nM (active)
same,AC50,[4],324 nM (active)
same,AC50,[5],377 nM (active)
same,AC50,[6],344 nM (active)
same,AC50,[7],3660 nM (active)
same,AC50,[8],270 nM (active)
same,AC50,[9],2710 nM (active)
same,AC50,[10],506 nM (active)
same,AC50,[11],563 nM (active)
same,AC50,[12],150 nM (active)
same,outcome,[14],inactive
same,AC50,[13],419 nM (active)
CCCCCCCCCCCCCCCS(=O)(=O)Oc1ccccc1,outcome,[15],inactive
same,outcome,[2],inactive
same,outcome,[3],inactive
same,outcome,[4],inactive
same,outcome,[6],inactive
same,outcome,[7],inactive
same,outcome,[8],inactive
same,outcome,[10],inactive
same,outcome,[11],inactive
same,outcome,[12],inactive
same,outcome,[14],inactive
same,outcome,[13],inactive
